Structures are written as SMILES. Calls of active or inactive are those of the source. No rule for the calls is given here.

In the assay the target is Pantothenate synthetase (Mycobacterium tuberculosis (strain ATCC 25618 / H37Rv)) (UniProt P9WIL5). Nature of the assay: Recombinant Mtb pantothenate synthetase (PanC) inhibitors, coupled enzyme, confirmatory (AID 375).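 Also: 0% = full reaction with vehicle and 100% = no enzyme background.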 To be noted: coupled enzyme assay; at 10 µM, active compounds read high.
Sequence of Pantothenate synthetase (Mycobacterium tuberculosis (strain ATCC 25618 / H37Rv)) (P9WIL5 whole entry, looked up): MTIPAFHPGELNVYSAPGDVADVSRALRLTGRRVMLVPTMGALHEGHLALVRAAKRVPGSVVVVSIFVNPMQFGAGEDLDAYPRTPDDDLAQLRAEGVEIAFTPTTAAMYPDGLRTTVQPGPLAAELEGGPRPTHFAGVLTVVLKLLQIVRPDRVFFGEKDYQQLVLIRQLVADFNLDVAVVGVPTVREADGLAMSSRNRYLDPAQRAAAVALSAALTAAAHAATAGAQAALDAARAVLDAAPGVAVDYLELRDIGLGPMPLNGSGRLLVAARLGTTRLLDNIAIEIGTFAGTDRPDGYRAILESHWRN
By inhibition is commonly meant the drop in the measured response relative to a control, in per cent. Regarding `CC(=O)c1c(C)nc(C)nc1NC(=O)Cc1ccccc1`, the inhibition is 0% (inactive).

On to `C/C(N)=C(/C#N)C(=O)CSc1nnc(Nc2cccc(C)c2)s1`, for which the inhibition is 0% (inactive). For `Cc1cc(C)cc(Nc2ncc3c(n2)CC(c2ccco2)CC3=O)c1` (stereo not given) the value was 3% (inactive).

Consider `COc1cc2c(cc1NC(=O)COC(=O)Cn1cnc3ccccc31)oc1ccccc12`, for which the inhibition is 0% (inactive).

`O=C(CSc1ncnc2c1cnn2Cc1ccccc1)Nc1ccc2c(c1)OCCO2`: the inhibition was 5% (inactive). For `Cc1ccc2c(c1)C(N1CCCC1=O)CC(c1ccco1)N2` (stereo not given), the inhibition is 0% (inactive). In the case of `c1ccc2c(c1)CC(N1CCCCC1)c1ccccc1N2` (stereo not given), the inhibition was 0% (inactive). As to `Cc1cc(C)n(-c2cc(N3CCOCC3)ncn2)n1`, the inhibition is 1% (inactive).

As for `CCCN(CCC)C(=O)C(CCC(=O)O)NC(=O)c1ccccc1` (stereo not given), the inhibition is 0% (inactive). For `O=C(COc1ncnc2ccccc12)NCc1ccc2c(c1)OCO2` the value was 0% (inactive). As to `COC(=O)c1c(NC(=O)CSc2nnc(-c3cccnc3)n2Cc2ccco2)sc(C)c1C`, the inhibition is 0% (inactive).

For the molecule `O=C(O)C1CC(=O)N(c2ccc(Br)cc2)C1` (stereo not given), the inhibition is 0% (inactive). Regarding `CCOn1c(=O)c(=O)n(OCc2ccccc2)c2ccccc21`, the inhibition is 0% (inactive).

As for `COc1ccc(CNS(=O)(=O)c2ccc3oc(C(=O)O)c(C)c3c2)cc1`, the inhibition was 0% (inactive). The value for `OCCNCCCCOc1ccccc1F` was 0% (inactive); that for `CC(C)c1cc(C(=O)NCc2ccco2)no1` was 0% (inactive); that for `O=C(CSc1nc2cc(S(=O)(=O)N3CCOCC3)ccc2o1)NC1CCCc2ccccc21` (stereo not given) was 0% (inactive).

Turning to `Cc1cc(NC(=O)CN2CCC(O)(c3cccc(F)c3)CC2)no1`, the inhibition is 0% (inactive). Consider `CC(c1ccccc1)n1cnc2ccccc21` (stereo not given), for which the inhibition was 0% (inactive). As for `COc1ccc(-c2noc(-c3ccccc3C(=O)Nc3cccnc3)n2)cc1OC`, the inhibition is 0% (inactive). Consider `COc1ccc(C(CNC(=O)CN2C(=O)NC3(CC(C)CC(C)(C)C3)C2=O)N2CCOCC2)cc1` (stereo not given), for which the inhibition is 4% (inactive). With `Cc1cc(NC(=O)CCC(=O)N(c2cccnc2)C(C(=O)NC2CCCC2)c2ccccc2F)no1` (stereo not given), the inhibition was 0% (inactive). With `CC(=O)OCC(=O)[C@@]1(O)CC[C@H]2[C@@H]3CCC4=CC(=O)C=C[C@]4(C)[C@H]3[C@@H](O)C[C@@]21C`, the inhibition was 0% (inactive).

For the molecule `CCCN(CCC)CCCNS(=O)(=O)c1ccc2c(c1)oc(=O)n2C`, the inhibition was 0% (inactive). Regarding `COc1cccc(OC)c1C(=O)Nc1ccc(CN2CCCCC2)cc1`, the inhibition was 0% (inactive).

Consider `CN(C(=O)c1ccc(S(=O)(=O)NC2CCCC2)cc1)C1CCCCC1`, for which the inhibition is 5% (inactive).

Take `COc1ccc(NC(=O)CC2Sc3ncnn3C2=O)cc1` (stereo not given): the inhibition is 0% (inactive). In the case of `Cc1ccc(S(=O)(=O)N(C)Cc2cc3ccccc3[nH]c2=O)cc1`, the inhibition is 0% (inactive). Consider `O=C(NC1CCS(=O)(=O)C1)c1c(NC(=O)C2COc3ccccc3O2)sc2c1CCCC2` (stereo not given), for which the inhibition was 0% (inactive). Turning to `CC(C)(C)NC(=O)C(c1ccco1)N(C(=O)Cn1nnc(-c2ccc(F)cc2)n1)c1ccccc1` (stereo not given), the inhibition is 0% (inactive). `CCOC(=O)C1CCN(c2nc3ccccc3nc2C(C#N)C(=O)OCCOC)CC1` (stereo not given): the inhibition was 0% (inactive).

For the molecule `Cc1ccc(CCC(=O)Nc2ccc(S(N)(=O)=O)cc2)o1`, the inhibition was 1% (inactive). As for `CC1CCN(C(=O)CN2C(=O)C(C)(C)Oc3ccc(C(=O)NC4CCCC4)cc32)CC1`, the inhibition was 0% (inactive). Take `COc1ccc(C2(C(=O)Nc3cc(C)on3)CCOCC2)cc1`: the inhibition is 2% (inactive). The value for `CCOC(=O)C1=C(CC)Nc2ccccc2N=C1NC(=O)Nc1ccccc1OC` was 2% (inactive); that for `CC(=O)c1c(C)oc2ccc(NS(=O)(=O)c3ccc(O)c(C(=O)O)c3)cc12` was 4% (inactive). As for `Cc1cccc(C2c3c(n(C)c(=O)n(C)c3=O)N=C3c4ccccc4C(=O)C32)c1` (stereo not given), the inhibition was 7% (inactive). Turning to `O=C(Nc1cccnc1)c1cccc(NC(=O)c2ccco2)c1`, the inhibition is 0% (inactive). In the case of `CC(=O)Nc1ccc(OCC(O)Cn2nc(C)nc2C)cc1` (stereo not given), the inhibition was 4% (inactive).

With `CCn1c(C(=O)N2CCC(C(=O)NCc3ccc4c(c3)OCO4)CC2)cc2sccc21`, the inhibition was 0% (inactive).
